Measurements taken from PubChem BioAssay.
Activity calls are given as the source filed them.

Legend:
[1] = binders of probe aFSTL3 on microarray, primary screen, stem cell growth factor project, biochemical, small-molecule microarray, fluorescence 635/667 (AID 1064); conditions: higher = more signal;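 further: measures binding of the biotinylated anti-FSTL3 antibody to printed compounds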
[2] = binders from COS7 lysate, DM2A8 probe, primary screen, torsin A project, cell lysate, small-molecule microarray, fluorescence 635/667 (AID 1065); conditions: higher = more signal, COS7 lysate expressing mutant human TOR1A
[3] = binders of probe aFGF2 on microarray, primary screen, stem cell growth factor project, biochemical, small-molecule microarray, fluorescence 635/667 (AID 1067); conditions: higher = more signal;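 further: measures binding of biotinylated aFGF2 protein to printed compounds on slides; z-score merges feature fluorescence and signal-to-noise across triplicate slides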
[4] = binders of probe aFGF10 on microarray, primary screen, stem cell growth factor project, biochemical, small-molecule microarray, fluorescence 635/667 (AID 1071); conditions: higher = more signal;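 further: score merges 667 nm spot intensity and signal to noise from triplicate slides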
[5] = target: Neurogenic locus notch homolog protein 2 (Homo sapiens) (UniProt Q04721); assay: Notch2 binders on small-molecule microarrays, primary screen, biochemical, small-molecule microarray, 635 nm fluorescence, stem cell growth factors (AID 1073); conditions: Notch2 binding, higher = more signal
Neurogenic locus notch homolog protein 2 (Homo sapiens), sequence (Q04721 whole entry, looked up, canonical isoform): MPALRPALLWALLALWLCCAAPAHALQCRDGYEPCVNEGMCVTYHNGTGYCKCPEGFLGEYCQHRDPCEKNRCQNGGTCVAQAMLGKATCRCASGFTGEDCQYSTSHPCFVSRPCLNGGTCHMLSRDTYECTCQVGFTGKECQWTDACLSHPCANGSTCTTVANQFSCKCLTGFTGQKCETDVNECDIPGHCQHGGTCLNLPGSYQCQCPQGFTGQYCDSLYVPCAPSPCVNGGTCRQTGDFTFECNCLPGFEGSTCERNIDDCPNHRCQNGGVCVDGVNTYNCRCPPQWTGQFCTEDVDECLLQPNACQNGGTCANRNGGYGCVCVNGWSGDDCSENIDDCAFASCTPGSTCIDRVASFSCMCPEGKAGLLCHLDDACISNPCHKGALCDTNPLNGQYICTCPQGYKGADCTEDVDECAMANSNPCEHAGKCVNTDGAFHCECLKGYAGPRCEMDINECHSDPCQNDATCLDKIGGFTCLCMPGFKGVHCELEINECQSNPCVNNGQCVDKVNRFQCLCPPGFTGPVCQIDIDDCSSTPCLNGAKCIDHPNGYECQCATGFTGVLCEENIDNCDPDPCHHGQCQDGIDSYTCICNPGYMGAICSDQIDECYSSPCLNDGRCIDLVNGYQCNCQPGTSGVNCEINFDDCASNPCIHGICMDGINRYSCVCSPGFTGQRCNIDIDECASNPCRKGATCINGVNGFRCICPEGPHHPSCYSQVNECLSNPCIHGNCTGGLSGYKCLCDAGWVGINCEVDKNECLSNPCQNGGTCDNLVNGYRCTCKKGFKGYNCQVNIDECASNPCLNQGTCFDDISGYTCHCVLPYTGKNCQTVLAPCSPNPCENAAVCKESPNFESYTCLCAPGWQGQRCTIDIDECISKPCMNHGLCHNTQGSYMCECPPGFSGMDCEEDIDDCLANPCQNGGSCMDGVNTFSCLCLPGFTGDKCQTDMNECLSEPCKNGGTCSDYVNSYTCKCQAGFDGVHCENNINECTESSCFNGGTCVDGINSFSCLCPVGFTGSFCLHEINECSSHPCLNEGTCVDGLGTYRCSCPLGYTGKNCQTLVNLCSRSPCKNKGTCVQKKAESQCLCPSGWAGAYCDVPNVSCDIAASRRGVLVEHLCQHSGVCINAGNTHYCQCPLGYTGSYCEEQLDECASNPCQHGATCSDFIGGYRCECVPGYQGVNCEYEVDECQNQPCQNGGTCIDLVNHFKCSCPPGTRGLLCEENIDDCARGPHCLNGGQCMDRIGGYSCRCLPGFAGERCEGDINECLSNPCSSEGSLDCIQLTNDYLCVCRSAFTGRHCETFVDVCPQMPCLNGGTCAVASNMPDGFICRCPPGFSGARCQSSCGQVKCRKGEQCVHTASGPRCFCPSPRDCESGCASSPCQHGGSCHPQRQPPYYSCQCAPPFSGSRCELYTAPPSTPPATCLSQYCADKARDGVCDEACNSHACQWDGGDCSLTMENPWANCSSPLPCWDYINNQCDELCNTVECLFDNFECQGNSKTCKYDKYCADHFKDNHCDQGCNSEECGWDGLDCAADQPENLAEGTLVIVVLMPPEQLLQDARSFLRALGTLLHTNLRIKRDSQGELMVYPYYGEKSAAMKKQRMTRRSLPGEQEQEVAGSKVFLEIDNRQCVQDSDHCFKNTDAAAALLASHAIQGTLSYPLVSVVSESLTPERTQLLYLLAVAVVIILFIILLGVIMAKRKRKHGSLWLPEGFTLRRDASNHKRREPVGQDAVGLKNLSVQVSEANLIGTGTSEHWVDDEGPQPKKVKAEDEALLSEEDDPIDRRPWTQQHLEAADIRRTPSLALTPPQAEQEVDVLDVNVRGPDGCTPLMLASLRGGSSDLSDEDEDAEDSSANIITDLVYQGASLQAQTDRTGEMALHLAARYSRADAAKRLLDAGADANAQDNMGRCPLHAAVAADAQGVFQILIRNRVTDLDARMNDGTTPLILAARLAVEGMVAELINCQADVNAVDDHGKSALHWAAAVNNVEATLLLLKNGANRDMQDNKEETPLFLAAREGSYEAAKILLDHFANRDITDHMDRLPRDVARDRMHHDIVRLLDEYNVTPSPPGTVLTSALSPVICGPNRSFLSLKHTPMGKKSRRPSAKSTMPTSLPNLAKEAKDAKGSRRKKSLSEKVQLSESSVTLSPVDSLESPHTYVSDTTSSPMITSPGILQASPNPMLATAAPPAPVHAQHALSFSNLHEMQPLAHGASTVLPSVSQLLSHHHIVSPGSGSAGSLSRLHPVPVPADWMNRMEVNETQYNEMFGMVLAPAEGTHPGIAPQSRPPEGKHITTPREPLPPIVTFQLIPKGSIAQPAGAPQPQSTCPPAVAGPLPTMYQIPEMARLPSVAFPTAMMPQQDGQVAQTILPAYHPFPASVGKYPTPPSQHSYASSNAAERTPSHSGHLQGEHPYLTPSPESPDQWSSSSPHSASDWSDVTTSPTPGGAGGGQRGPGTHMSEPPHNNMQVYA

[6] = target: Pro-neuregulin-1, membrane-bound isoform (Homo sapiens) (UniProt Q02297); assay: NRG1 binders on small-molecule microarrays, primary screen, psychiatric disease protein project, biochemical, small-molecule microarray, fluorescence 635/667 (AID 1075); conditions: NRG1 binding, 635 nm fluorescence, higher = more signal;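 further: score combines 667 nm spot fluorescence with signal to noise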
Pro-neuregulin-1, membrane-bound isoform (Homo sapiens), sequence (Q02297 whole entry, looked up, the tested form may be a part, canonical isoform): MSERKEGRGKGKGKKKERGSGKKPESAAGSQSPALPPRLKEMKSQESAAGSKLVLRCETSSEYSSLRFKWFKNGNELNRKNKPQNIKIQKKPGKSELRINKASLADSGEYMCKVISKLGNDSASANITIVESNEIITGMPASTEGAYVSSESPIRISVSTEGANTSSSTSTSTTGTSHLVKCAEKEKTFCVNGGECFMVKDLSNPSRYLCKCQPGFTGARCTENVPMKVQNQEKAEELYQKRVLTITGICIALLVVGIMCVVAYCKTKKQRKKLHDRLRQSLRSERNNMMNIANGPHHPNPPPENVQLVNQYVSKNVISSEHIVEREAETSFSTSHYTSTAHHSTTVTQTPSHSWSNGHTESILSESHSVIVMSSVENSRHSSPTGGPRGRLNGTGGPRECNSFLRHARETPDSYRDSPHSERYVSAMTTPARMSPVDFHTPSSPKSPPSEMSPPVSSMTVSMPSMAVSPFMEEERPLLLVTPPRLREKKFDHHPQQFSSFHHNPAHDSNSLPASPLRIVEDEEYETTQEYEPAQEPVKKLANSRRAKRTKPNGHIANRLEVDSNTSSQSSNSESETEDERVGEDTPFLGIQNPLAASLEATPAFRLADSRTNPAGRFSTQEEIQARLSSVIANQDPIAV

[7] = system: Neuregulin-1 EGF-like domain; assay: binders of neuregulin-1 EGF-like domain, primary screen, biochemical, small-molecule microarray, 635 nm fluorescence (AID 1081); conditions: small-molecule microarray binding, higher = more signal;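 further: binding of the protein to compounds printed on small-molecule microarray slides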
[8] = FRG1 promoter luciferase signal modulators, primary screen, FRG1 inhibition for FSHD, cell-based, C2C12 myotubes, firefly/Renilla luciferase, luminescence (AID 1084); conditions: higher = more signal, called active from +8 up or from −8 down
[9] = binders of probe aFST on microarray, primary screen, stem cell growth factor project, biochemical, small-molecule microarray, fluorescence 635/667 (AID 1086); conditions: higher = more signal;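 further: score merges 667 nm fluorescence with signal-to-noise of each printed compound spot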
[10] = binders of probe aHhip on microarray, primary screen, stem cell growth factor project, biochemical, small-molecule microarray, fluorescence 635/667 (AID 1087); conditions: higher = more signal;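 further: score merges spot fluorescence at 667nm with spot signal to noise ratio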
[11] = system: PRMT1 (protein arginine N-methyltransferase 1); assay: PRMT1 binders on small-molecule microarrays, primary screen, biochemical, small-molecule microarray, 635 nm fluorescence (AID 1088); conditions: small-molecule microarray binding, higher = more signal;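 further: binding of Prmt1 protein to compounds spotted on small-molecule microarray slides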
[12] = yeast growth modulation, basal conditions, primary screen, YJM789 clinical isolate, OD600, 24 h (AID 1089);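 further: growth of clinical yeast isolate S. cerevisiae YJM 789 seeded 1000 cells per well; test concentration not given here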; conditions: S. cerevisiae YJM789 growth, higher = more signal, called active from +8 up or from −8 down
[13] = fission yeast growth modulation, primary screen, strain 972, OD600, 24 h, no modulator (AID 1090);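 further: basal condition with compound alone and no growth modifier present; test concentration not given here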; conditions: S. pombe 972 growth, higher = more signal, called active from +8 up or from −8 down
[14] = S. cerevisiae growth modulation with rapamycin, primary screen, strain BY4716, OD600, 96 h (AID 1091); conditions: higher = more signal, called active from +8 up or from −8 down; further: test concentration not given here
[15] = target: Torsin-1A-interacting protein 2 (Homo sapiens) (UniProt Q8NFQ8); assay: LULL1 binders on small-molecule microarray, primary screen, cell lysate, human LULL1 lysate, 635/667 nm fluorescence (AID 1092); conditions: hLULL1 lysate binding, 635 nm fluorescence, higher = more signal;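 further: probe is lysate of COS7 cells overexpressing human LULL1; score merges per-feature 667 nm fluorescence with signal-to-noise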
Torsin-1A-interacting protein 2 (Homo sapiens), sequence (Q8NFQ8 whole entry, looked up): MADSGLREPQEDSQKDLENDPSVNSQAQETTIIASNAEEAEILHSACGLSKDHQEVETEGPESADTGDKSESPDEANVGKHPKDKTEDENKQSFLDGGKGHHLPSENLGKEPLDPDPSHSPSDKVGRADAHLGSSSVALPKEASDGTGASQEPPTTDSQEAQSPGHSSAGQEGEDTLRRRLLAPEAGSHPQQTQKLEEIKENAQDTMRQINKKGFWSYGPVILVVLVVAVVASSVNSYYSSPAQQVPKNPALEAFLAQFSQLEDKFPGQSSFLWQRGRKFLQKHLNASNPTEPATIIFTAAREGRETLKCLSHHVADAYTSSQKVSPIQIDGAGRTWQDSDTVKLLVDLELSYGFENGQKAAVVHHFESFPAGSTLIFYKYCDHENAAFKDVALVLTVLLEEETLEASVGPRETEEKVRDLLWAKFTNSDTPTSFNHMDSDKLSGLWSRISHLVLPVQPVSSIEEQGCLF

[16] = E. coli growth modulation, two-sided OD650, primary screen, E. coli filamentation project, strain DRC41, 24 h (AID 1093); conditions: OD650, 24 h, higher = more signal, called active from +8 up or from −8 down;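 further: MC1000 strain lacking acrAB efflux and sulA so SOS filamentation is blocked; test concentration not given here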
[17] = small-molecule microarray binders of probe aLefty2, primary screen, biochemical, biotinylated probe, 635/667 nm fluorescence (AID 1094); conditions: higher = more signal;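 further: score merges spot fluorescence near 667 nm with spot signal-to-noise ratio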
[18] = system: Noggin (protein binding on small-molecule microarray); assay: Noggin binders on small-molecule microarray, primary screen, biochemical, 635/667 nm fluorescence (AID 1095); conditions: 635 nm fluorescence, higher = more signal;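 further: score merges 667 nm feature fluorescence with signal to noise over triplicate slides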
[19] = target: Neurogenic locus notch homolog protein 3 (Homo sapiens) (UniProt Q9UM47); assay: NOTCH3 binders on small-molecule microarray, primary screen, biochemical, 635/667 nm fluorescence (AID 1096); conditions: NOTCH3 binding, 635 nm fluorescence, higher = more signal
[20] = small-molecule microarray binders of probe aEGFR, primary screen, biochemical, biotinylated probe, 635/667 nm fluorescence (AID 1097); conditions: higher = more signal;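 further: probe is a biotinylated anti-EGFR antibody binding compounds printed on slides; score combines fluorescence near 667 nm and signal to noise of each spot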

Compound	composite z-score [1]	composite z-score [2]	composite z-score [3]	composite z-score [4]	composite z-score [5]	composite z-score [6]	composite z-score [7]	z-score [8]	composite z-score [9]	composite z-score [10]	composite z-score [11]	z-score [12]	z-score [13]	z-score [14]	composite z-score [15]	z-score [16]	composite z-score [17]	composite z-score [18]	composite z-score [19]	composite z-score [20]
CN(C)CCCC[C@@H]1NC(=O)[C@H]2C[C@@H](C(=O)NCCCCCCNC(=O)CS)[C@@H](c3cccc(OCCO)c3)N2C1=O	0.272	0.447	-0.135	-0.217	-0.486	0.891	0.334	0.47 (inactive)	-0.346	0.411	-0.174	-0.522 (inactive)	-0.221 (inactive)	-0.195 (inactive)	0.935	-0.12 (inactive)	0.0141	-0.0227	-0.289	-0.146
C=C(COC)C(=O)CC[C@H](OC(C)=O)c1ccccc1OCCO	-0.0661	0.697	-0.167	0.484	-0.987	-0.493	0.355	-0.0831 (inactive)	-0.215	-0.0994	1.39	0.556 (inactive)	-2.58 (inactive)	-0.401 (inactive)	-0.323	1.32 (inactive)	-0.166	0.985	0.367	-0.262
COc1c(C)cc(-c2cc3c(c(CCc4ccccc4)n2)[Si](C(C)C)(C(C)C)O[C@H]3c2ccccc2)cc1C	-0.473	-0.0939	-0.166	-0.0024	-0.0773	-0.133	-0.0748	-0.278 (inactive)	0.125	-0.0296	-0.848	0.864 (inactive)	0.307 (inactive)	33.1 (active)	0.0198	-0.899 (inactive)	-0.0519	0.108	0.24	-0.162
O=C1O[C@@H](c2ccccc2)[C@@H](c2ccccc2)N2[C@@H](c3ccccc3OCCO)[C@]3(C(=O)Nc4ccc(C#CC5(O)CCCCCC5)cc43)[C@@H](C(=O)N3CCCCCCC3)[C@H]12	4.04	2.44	1.08	1.47	1.89	2.67	1.4	-1.05 (inactive)	3.81	3.97	1.53	0.834 (inactive)	-0.51 (inactive)	2.57 (inactive)	5.07	1.23 (inactive)	1.95	2.46	1	1.52
[N-]=[N+]=Nc1ccccc1C[C@]1(C(N)=O)COC(c2ccc(OCCCO)cc2)=N1	1.05	-0.455	0.0247	0.149	0.278	1.81	1.34	3.48 (inactive)	0.236	-0.0618	-0.0424	-0.684 (inactive)	-0.846 (inactive)	0.0643 (inactive)	2.84	0.0474 (inactive)	0.538	-0.863	-0.0154	0.516
O=C1O[C@@H](c2ccccc2)[C@@H](c2ccccc2)N2[C@@H](c3ccc(OCCO)cc3)[C@]3(C(=O)Nc4ccc(C#CC5=CCCCC5)cc43)[C@@H](C(=O)Nc3nc4ccccc4s3)[C@H]12	-0.574	0.0484	-0.357	0.3	0.91	0.744	0.651	4.67 (inactive)	-1.06	-1.07	1.56	2.22 (inactive)	1.59 (inactive)	1.57 (inactive)	1.86	-0.124 (inactive)	-0.673	1.11	1.02	-0.0613
CC(C)(C)OC(=O)N1[C@@H](C=C(Br)Br)COC1(C)C	-0.195	-0.0287	0.0014	0.348	0.519	-0.0961	0.286	-1.42 (inactive)	0.125	0.0302	0.656	-2.93 (inactive)	-6.61 (inactive)	-1.27 (inactive)	0.546	1.74 (inactive)	-0.0815	0.462	0.668	-0.0954
C=C[C@H](OC)[C@@H](O)c1ccc(OC)c(O)c1	0.694	-1.02	-0.137	-0.248	-1.34	-0.967	-0.673	0.0137 (inactive)	-1	0.107	-1.84	0.0615 (inactive)	0.242 (inactive)	-0.0251 (inactive)	-0.456	-0.0822 (inactive)	-0.0783	-0.81	-0.436	-0.258
CC(C)C(=C=CC[C@H](O)c1cccc(OCCO)c1)C[C@H](O)c1ccccn1	-0.242	-0.243	-0.166	0.016	-0.0938	-0.272	1.05	-0.29 (inactive)	-0.0565	-0.0645	1.21	0.262 (inactive)	0.317 (inactive)	-0.647 (inactive)	1.55	0.879 (inactive)	-0.143	0.731	0.403	-0.157
C=C(C(=O)CC[C@@H](OC(=O)c1ccccc1-c1ccccc1C(=O)O)c1ccc(CO)o1)C(C)C	-0.422	1.18	-0.087	1.03	0.0438	0.115	0.445	0.0639 (inactive)	0.379	-0.0645	1.47	-0.595 (inactive)	-0.39 (inactive)	-0.881 (inactive)	0.167	-0.249 (inactive)	-0.19	1.07	1.07	-0.0947
